# Reference: PubChem BioAssay (NCATS)
# Inconclusive results are not listed. Active and inactive are the calls of the source. Calls come from the whole dose curve; as a rule, active = well fitted curve in the direction sought with a large enough effect; inconclusive = small, poorly fitted or top-dose-only effect, or another doubt; inactive = no such curve, though single readings can be large; an effect the other way counts as inactive or inconclusive.
# Key:
# [1] = Quantitative High-Throughput drug screen in 47 multiple myeloma cell lines against the NCATS MIPE library collection: MMM1_PLB cell viability assay (AID 1918976); note: nearly all actives have a fitted effect of over 35% in size
# Outline: (§1)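 MIPE 4.0 approved/investigational drugs; 500 cells/well; 48 h 37 °C humidified 5% CO2; CTG luminescence readout; DMSO = 100%, media = 0% viability.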
# [2] = Quantitative High-Throughput drug screen in 47 multiple myeloma cell lines against the NCATS MIPE library collection: MOLP8_DSMZ cell viability assay (AID 1918977); note: nearly all actives have a fitted effect of over 45% in size
# Outline: as §1
# [3] = Quantitative High-Throughput drug screen in 47 multiple myeloma cell lines against the NCATS MIPE library collection: NCIH929_DSMZ cell viability assay (AID 1918978); note: nearly all actives have a fitted effect of over 35% in size
# Outline: as §1
# [4] = Quantitative High-Throughput drug screen in 47 multiple myeloma cell lines against the NCATS MIPE library collection: MM1S_ATCC cell viability assay (AID 1918980); note: nearly all actives have a fitted effect of over 45% in size
# Outline: as §1
# [5] = Quantitative High-Throughput drug screen in 47 multiple myeloma cell lines against the NCATS MIPE library collection: KMS28PE_JCRB cell viability assay (AID 1918983); note: nearly all actives have a fitted effect of over 35% in size
# Outline: as §1
# [6] = Quantitative High-Throughput drug screen in 47 multiple myeloma cell lines against the NCATS MIPE library collection: L363_DSMZ cell viability assay (AID 1918984); note: nearly all actives have a fitted effect of over 40% in size
# Outline: as §1
# [7] = Quantitative High-Throughput drug screen in 47 multiple myeloma cell lines against the NCATS MIPE library collection: OCIMY1_PLB cell viability assay (AID 1918979); note: nearly all actives have a fitted effect of over 35% in size; for viability: series mostly up to about 46 µM
# Outline: as §1
# [8] = Quantitative High-Throughput drug screen in 47 multiple myeloma cell lines against the NCATS MIPE library collection: MM1R_ATCC cell viability assay (AID 1918981); note: nearly all actives have a fitted effect of over 35% in size
# Outline: as §1
# [9] = Quantitative High-Throughput drug screen in 47 multiple myeloma cell lines against the NCATS MIPE library collection: LP1_DSMZ cell viability assay (AID 1918982); note: nearly all actives have a fitted effect of over 35% in size
# Outline: as §1
# [10] = Quantitative High-Throughput drug screen in 47 multiple myeloma cell lines against the NCATS MIPE library collection: KMS34_JCRB cell viability assay (AID 1918985); note: nearly all actives have a fitted effect of over 40% in size
# Outline: as §1
# Potency is the fitted concentration of half-maximal effect.
SMILES,Potency [1],Potency [2],Potency [3],Potency [4],Potency [5],Potency [6],Potency [7],Potency [8],Potency [9],Potency [10]
CN(Cc1cc(Br)cc(Br)c1N)C1CCCCC1,33.2 µM (active),inactive,inactive,inactive,inactive,inactive,–,–,–,–
CC(C)C[C@H](NC(=O)[C@H](CCc1ccccc1)NC(=O)CN1CCOCC1)C(=O)N[C@@H](Cc1ccccc1)C(=O)N[C@@H](CC(C)C)C(=O)[C@@]1(C)CO1,0.0833 µM (active),0.0019 µM (active),0.001 µM (active),0.0023 µM (active),0.003 µM (active),0.001 µM (active),0.0093 µM (active),0.0037 µM (active),0.0093 µM (active),0.0059 µM (active)
N=C(N)c1ccc(OCCCCCOc2ccc(C(=N)N)cc2)cc1,14.8 µM (active),5.26 µM (active),–,16.6 µM (active),14.8 µM (active),inactive,–,18.7 µM (active),–,20.9 µM (active)
CC(C)NCC(O)c1ccc(NS(C)(=O)=O)cc1 (stereo not drawn),2.09 µM (active),–,inactive,7.43 µM (active),inactive,–,inactive,inactive,inactive,–
CC(=O)Oc1ccccc1C(=O)Nc1ncc([N+](=O)[O-])s1,10.8 µM (active),34 µM (active),19.1 µM (active),21.5 µM (active),38.2 µM (active),17.1 µM (active),42.9 µM (active),19.1 µM (active),21.5 µM (active),42.9 µM (active)
CO[C@@]12[C@H](COC(N)=O)C3=C(C(=O)C(C)=C(N)C3=O)N1C[C@@H]1N[C@@H]12,23.5 µM (active),23.5 µM (active),26.4 µM (active),0.264 µM (active),23.5 µM (active),–,–,11.8 µM (active),–,26.4 µM (active)
NCCCC(O)(P(=O)(O)O)P(=O)(O)O,inactive,inactive,inactive,11.8 µM (active),inactive,–,inactive,inactive,inactive,–
COc1cc2ncnc(Nc3cccc(Cl)c3)c2cc1OC,11.8 µM (active),20.9 µM (active),–,0.0743 µM (active),26.4 µM (active),–,–,20.9 µM (active),inactive,–
Nc1[nH]c(=O)ncc1F,8.33 µM (active),inactive,inactive,–,inactive,inactive,inactive,inactive,inactive,–
Nc1nc(F)nc2c1ncn2[C@@H]1O[C@H](CO)[C@@H](O)[C@@H]1O,0.469 µM (active),0.166 µM (active),0.209 µM (active),0.209 µM (active),0.372 µM (active),0.148 µM (active),0.469 µM (active),0.166 µM (active),0.59 µM (active),0.296 µM (active)
CCOC(=O)[C@H](CCc1ccccc1)N[C@H]1CS[C@H](c2cccs2)CN(CC(=O)O)C1=O,16.6 µM (active),20.9 µM (active),5.9 µM (active),0.418 µM (active),18.7 µM (active),0.662 µM (active),inactive,18.7 µM (active),–,10.5 µM (active)
Nc1nc(N)nc(-c2cc(Cl)ccc2Cl)n1,0.0526 µM (active),inactive,inactive,–,inactive,inactive,inactive,inactive,inactive,inactive
Cn1c(=O)c2c(ncn2CC(O)CO)n(C)c1=O (stereo not drawn),inactive,inactive,inactive,inactive,inactive,5.26 µM (active),inactive,inactive,inactive,inactive
CNCC[C@H](Oc1cccc2ccccc12)c1cccs1,29.6 µM (active),18.7 µM (active),1.87 µM (active),2.35 µM (active),18.7 µM (active),–,18.7 µM (active),14.8 µM (active),18.7 µM (active),–
CN(C)c1ccc(C(=C2C=CC(=[N+](C)C)C=C2)c2ccc(N(C)C)cc2)cc1,0.132 µM (active),0.0526 µM (active),0.0264 µM (active),0.105 µM (active),0.105 µM (active),–,2.09 µM (active),0.132 µM (active),0.418 µM (active),0.105 µM (active)
CCCc1nc(C)c2c(=O)[nH]c(-c3cc(S(=O)(=O)N4CCN(CC)CC4)ccc3OCC)nn12,6.62 µM (active),5.26 µM (active),3.72 µM (active),4.69 µM (active),8.33 µM (active),4.18 µM (active),4.69 µM (active),4.18 µM (active),4.69 µM (active),3.72 µM (active)
COc1ccc2cc3[n+](cc2c1OC)CCc1cc2c(cc1-3)OCO2,6.62 µM (active),14.8 µM (active),–,14.8 µM (active),16.6 µM (active),6.62 µM (active),–,4.69 µM (active),4.69 µM (active),–
COc1cc2nc(N3CCCN(C)CC3)nc(NC3CCN(Cc4ccccc4)CC3)c2cc1OC,5.26 µM (active),4.69 µM (active),2.64 µM (active),2.64 µM (active),16.6 µM (active),1.66 µM (active),5.9 µM (active),4.18 µM (active),4.69 µM (active),8.33 µM (active)
NC1(c2ccc(-c3nc4ccn5c(=O)[nH]nc5c4cc3-c3ccccc3)cc2)CCC1,0.332 µM (active),3.72 µM (active),0.059 µM (active),0.662 µM (active),6.62 µM (active),2.64 µM (active),–,5.26 µM (active),–,9.35 µM (active)

SMILES,Potency [1],Potency [2],Potency [3],Potency [4],Potency [5],Potency [6],Potency [7],Potency [8],Potency [9],Potency [10]
Cn1nnc2c(C(N)=O)ncn2c1=O,inactive,inactive,inactive,–,–,–,inactive,inactive,inactive,–
C1CCC(C(CC2CCCCN2)C2CCCCC2)CC1 (stereo not drawn),8.33 µM (active),16.6 µM (active),20.9 µM (active),6.62 µM (active),18.7 µM (active),8.33 µM (active),29.6 µM (active),9.35 µM (active),14.8 µM (active),–
COC(=O)Nc1nc2ccc(Sc3ccccc3)cc2[nH]1,18.7 µM (active),13.2 µM (active),8.33 µM (active),2.09 µM (active),5.26 µM (active),0.469 µM (active),3.32 µM (active),4.18 µM (active),2.35 µM (active),2.96 µM (active)
CCc1c2c(nc3ccc(OC(=O)N4CCC(N5CCCCC5)CC4)cc13)-c1cc3c(c(=O)n1C2)COC(=O)[C@]3(O)CC,0.935 µM (active),0.148 µM (active),16.6 µM (active),1.32 µM (active),1.87 µM (active),0.0372 µM (active),–,1.05 µM (active),0.59 µM (active),1.18 µM (active)
CC(C)(C)C(=O)OCOP(=O)(COCCn1cnc2c(N)ncnc21)OCOC(=O)C(C)(C)C,18.7 µM (active),–,0.209 µM (active),2.09 µM (active),4.18 µM (active),4.69 µM (active),11.8 µM (active),0.332 µM (active),16.6 µM (active),–
Cc1ccc(S(=O)(=O)N[C@@H](Cc2ccccc2)C(=O)CCl)cc1,20.9 µM (active),14.8 µM (active),10.5 µM (active),11.8 µM (active),20.9 µM (active),11.8 µM (active),23.5 µM (active),16.6 µM (active),20.9 µM (active),20.9 µM (active)
O=C(O)c1cccnc1,1.48 µM (active),inactive,inactive,inactive,inactive,inactive,inactive,inactive,inactive,inactive
CC1CC2C3CCC4=CC(=O)C=C[C@]4(C)[C@@]3(F)[C@@H](O)C[C@]2(C)[C@@]1(O)C(=O)CO (stereo partly drawn),0.0264 µM (active),0.935 µM (active),0.0526 µM (active),0.59 µM (active),0.0935 µM (active),–,–,inactive,–,–
COc1ccc2c(c1)c(CC(=O)OCC(=O)O)c(C)n2C(=O)c1ccc(Cl)cc1,4.18 µM (active),inactive,inactive,–,inactive,inactive,inactive,–,inactive,inactive
Cc1nnc(C(=O)NC(C)(C)c2nc(C(=O)NCc3ccc(F)cc3)c(O)c(=O)n2C)o1,7.43 µM (active),inactive,inactive,inactive,inactive,inactive,inactive,inactive,inactive,inactive
CCCCc1oc2ccc(NS(C)(=O)=O)cc2c1C(=O)c1ccc(OCCCN(CCCC)CCCC)cc1,7.43 µM (active),16.6 µM (active),18.7 µM (active),20.9 µM (active),20.9 µM (active),8.33 µM (active),20.9 µM (active),14.8 µM (active),16.6 µM (active),–
CC(C)(C#N)c1cc(Cn2cncn2)cc(C(C)(C)C#N)c1,1.32 µM (active),–,inactive,inactive,inactive,inactive,inactive,inactive,inactive,inactive
O=C(O)C1CCCN(CCC=C(c2ccccc2)c2ccccc2)C1 (stereo not drawn),inactive,0.0059 µM (active),inactive,9.35 µM (active),inactive,–,–,inactive,–,inactive
Oc1c(Cl)cc(Cl)c2cccnc12,16.6 µM (active),11.8 µM (active),10.5 µM (active),7.43 µM (active),20.9 µM (active),9.35 µM (active),18.7 µM (active),11.8 µM (active),26.4 µM (active),16.6 µM (active)
COc1cc(NCc2ccc3nc(N)nc(N)c3c2C)cc(OC)c1OC,8.33 µM (active),5.26 µM (active),3.72 µM (active),8.33 µM (active),14.8 µM (active),0.935 µM (active),13.2 µM (active),7.43 µM (active),1.48 µM (active),3.72 µM (active)
CCOC(=O)[C@H](CCc1ccccc1)N[C@H]1CCc2ccccc2N(CC(=O)O)C1=O,18.7 µM (active),18.7 µM (active),26.4 µM (active),8.33 µM (active),20.9 µM (active),7.43 µM (active),23.5 µM (active),20.9 µM (active),20.9 µM (active),–
CN(CCOc1ccc(CC2SC(=O)NC2=O)cc1)c1ccccn1 (stereo not drawn),14.8 µM (active),inactive,inactive,16.6 µM (active),inactive,–,inactive,–,inactive,inactive
O=C(O)CSCC(=O)NC1CCSC1=O (stereo not drawn),–,inactive,inactive,inactive,inactive,–,inactive,–,inactive,–
